Reference: PubChem BioAssay (Tox21)
Where “and” joins values, the source holds several entries; their conditions need not be identical. Identical values can stand only once. Records with an inconclusive call do not appear. Calls of active or inactive are those of the source. Calls follow the shape of the dose curve; as a rule, active = well fitted curve in the direction sought with a large enough effect in the repeat runs; inconclusive = weak or mixed curves; inactive = no such curve, though single readings can be large; an effect the other way counts as inactive or inconclusive.

Legend:
[1] = A CellTox Green Cytotoxicity Assay to monitor cytotoxicity in HEK293 cells - 40 hour (AID 1224871); also: nearly all actives have a fitted effect of over 45% in size
Summary of the method: (§1)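 Read-out: fluorescence of a cell-impermeant cyanine dye staining DNA of dead cells, proportional to cytotoxicity. HEK293, 600 cells/well with reagent, compound (23 nL DMSO) added after 5 h; reads at 0, 8, 16, 24, 32, 40 h.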

[2] = qHTS RealTime-Glo MT Cell Viability Assay in HEK293 cells - 16 hour (AID 1224872); also: top concentration of the series differs between compounds; nearly all actives have a fitted effect of over 50% in size
Summary of the method: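 Nonlytic real-time viability readout: viable cells convert prosubstrate to NanoLuc substrate, giving luminescence proportional to live cell number. HEK293, 600 cells/well, compound added after 5 h, continuous culture at 37 C.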

[3] = qHTS RealTime-Glo MT Cell Viability Assay in HepG2 cells - 8 hour (AID 1224873); also: nearly all actives have a fitted effect of over 55% in size
Summary of the method: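 HepG2 cells (600/well) mixed with RealTime-Glo MT reagent, settled 5 h at 37 C/5% CO2 before compound addition. Nonlytic NanoLuc luminescence from viable-cell prosubstrate reduction read repeatedly during 40 h treatment at 37 C.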

[4] = qHTS RealTime-Glo MT Cell Viability Assay in HEK293 cells - 40 hour (AID 1224874); details: RealTime-Glo luminescence; max response: hits give low values; also: nearly all actives have a fitted effect of over 50% in size
Summary of the method: (§2)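 Luminescence readout at each listed time point; HEK293, 600 cells/well, RealTime-Glo MT reagent added with cells; compounds pinned (23 nL in DMSO) after 5 h at 37 C; continuous culture at 37 C.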

[5] = A CellTox Green Cytotoxicity Assay to monitor cytotoxicity in HEK293 cells - 24 hour (AID 1224875); also: series mostly up to about 77 µM; nearly all actives have a fitted effect of over 45% in size
Summary of the method: as §1

[6] = A CellTox Green Cytotoxicity Assay to monitor cytotoxicity in HepG2 cells - 16 hour (AID 1224876); also: nearly all actives have a fitted effect of over 45% in size
Summary of the method: (§3)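 HepG2, 600 cells/well premixed w/ CellTox Green; 5 h settle, 37 C/5% CO2; pintool cpd add (DMSO); 37 C, 40 h; fluorescence read at 0, 8, 16, 24, 32, 40 h.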

[7] = qHTS RealTime-Glo MT Cell Viability Assay in HepG2 cells - 32 hour (AID 1224877); also: nearly all actives have a fitted effect of over 55% in size
Summary of the method: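 Luminescence read-out: viable HepG2 cells reduce a prosubstrate to a NanoLuc substrate, giving a signal proportional to live cell number. Reads taken at 0, 8, 16, 24, 32 and 40 h of compound exposure at 37 C.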

[8] = A CellTox Green Cytotoxicity Assay to monitor cytotoxicity in HepG2 cells - 24 hour (AID 1224878); also: nearly all actives have a fitted effect of over 45% in size
Summary of the method: as §3

[9] = A CellTox Green Cytotoxicity Assay to monitor cytotoxicity in HepG2 cells - 40 hour (AID 1224879); also: nearly all actives have a fitted effect of over 40% in size
Summary of the method: as §3

[10] = qHTS RealTime-Glo MT Cell Viability Assay in HEK293 cells - 0 hour (AID 1224880)
Summary of the method: as §2
% is scaled to controls: 0 for no effect and ±100 for the full control effect.

NNC(=O)c1ccncc1
inactive: Potency [1] | Potency [2] | outcome [3] | max response [4] 1.61% and 0.145% and 4.04% | Potency [5] | Potency [6] | Potency [7] | Potency [8] | Potency [9] | Potency [10]

NC(N)=O
inactive: Potency [1] | Potency [2] | outcome [3] | max response [4] 7.94% and 4.18% and 0.0917% | Potency [5] | Potency [7] | Potency [8] | Potency [9] | Potency [10]

O=C(O)C(=O)O
inactive: Potency [1] | Potency [2] | outcome [3] | max response [4] -1.98% and 1.92% and 0.465% | Potency [5] | Potency [6] | Potency [7] | Potency [8] | Potency [9] | Potency [10]

CC(O)CO (stereo not given)
inactive: Potency [1] | Potency [2] | outcome [3] | max response [4] -4.92% and 4.28% and 2.26% | Potency [5] | Potency [6] | Potency [7] | Potency [8] | Potency [10]

N=C(N)c1ccc(OCCCCCOc2ccc(C(=N)N)cc2)cc1
inactive: Potency [6]

CCCC(CCC)C(=O)O
inactive: Potency [6]
